Results on 14 compounds are retold here after PubChem BioAssay (NCI).

Some test systems named below: T-47D breast; BT-549 breast; MDA-MB-435 melanoma; SW-620 colon; MCF7 breast; HCT-116 colon; HCC-2998 colon; KM12 colon.
Holding throughout (assay): NCI-60 one-dose screen, 48 h (100 = growth as untreated, 0 = no growth, -100 = all killed)
Holding throughout (settings): 10 µM unless noted

Structures are written as SMILES. The panel holds about 83,000 compounds, 20% with a hit somewhere; the sample as a whole holds those more often.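 Activity criterion: percent growth below 10, measured after cells in 96-well plates were exposed to a single compound concentration for 48 hours.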 Unmarked numbers belong to inactive results. Active and inactive are the calls of the source.

In the case of `COc1ccc([C@H]2c3[nH]c4ccccc4c3C[C@@H]3C(=O)N(C4CCN(Cc5ccccc5)CC4)CC(=O)N23)c(OC)c1`, the growth was 82.8% in the experiment with T-47D breast; 86.1% in the experiment with BT-549 breast; 83.3% in the experiment on MDA-MB-435 melanoma; 79.9% in the experiment with SW-620 colon; 51.7% in the experiment with MCF7 breast; 56.8% in the experiment on HCT-116 colon. The growth is 78.1% with HCC-2998 colon and 79.6% in the experiment on KM12 colon.
With `COc1ccc(-c2cc(-c3cccc4ccccc34)n3c(n2)nc2ccccc23)cc1OC`, the growth in the experiment with T-47D breast is 19.2%; with BT-549 breast, 34.6%; in the experiment on MDA-MB-435 melanoma it was 47.3%; with SW-620 colon, 29.8%; in the experiment on MCF7 breast, 15.4%; with HCT-116 colon it was 31.5%. Moreover, the growth with HCC-2998 colon was 72%; with KM12 colon, 68.1%.
`CN1CCN(c2nc(-c3cnc4ccccc4n3)cc3ccccc23)CC1`: the growth in the experiment on T-47D breast was 68.9%; in the experiment on BT-549 breast, 85.7%; with MDA-MB-435 melanoma, 27.1%; with SW-620 colon it was 11.5%; in the experiment on MCF7 breast, 54.9%; in the experiment on HCT-116 colon, 21.4%. The growth in the experiment on HCC-2998 colon is -26.4% (active); in the experiment with KM12 colon, 88.1%.
As for `CN1C(=O)/C(=C/C=C/c2ccco2)SC1=S`, the growth in the experiment with T-47D breast is 63%; in the experiment on BT-549 breast, 55.1%; in the experiment on MDA-MB-435 melanoma, 95.8%; in the experiment with SW-620 colon, 104%; in the experiment with MCF7 breast it was 24.2%; with HCT-116 colon it was 54.4%. Further, the growth is 99.2% in the experiment with HCC-2998 colon and 91.3% in the experiment with KM12 colon.
On to `COc1ccc(/C(C)=C(\c2ccc(Cl)cc2)c2ccc(OCCN)cc2)cc1`, for which the growth was 95.2% in the experiment on T-47D breast; 91.7% with BT-549 breast; 76.9% in the experiment on MDA-MB-435 melanoma; 36.4% with SW-620 colon; 72.4% with MCF7 breast; 42.3% with HCT-116 colon. In addition, the growth in the experiment with HCC-2998 colon was 30.2%; with KM12 colon, 78.2%.
Regarding `C=CCn1c(SCC(=O)c2ccc(OC)cc2)nnc1-c1ccc(OC)cc1`, the growth in the experiment with T-47D breast is 105%; in the experiment with BT-549 breast, 95.9%; in the experiment on MDA-MB-435 melanoma it was 97.8%; in the experiment on SW-620 colon, 106%; in the experiment with MCF7 breast, 96%; in the experiment with HCT-116 colon, 96.1%. Besides, the growth was 109% in the experiment with HCC-2998 colon and 97.7% in the experiment with KM12 colon.
Consider `Cc1ccc(/C=C/CC(=O)Nc2ccc(C(=O)Nc3ccc(F)cc3N)cc2)cn1`, for which the growth was 28.6% with T-47D breast; 73% with BT-549 breast; 47.2% with MDA-MB-435 melanoma; 46.3% in the experiment on SW-620 colon; 39.6% in the experiment on MCF7 breast; 39% with HCT-116 colon. The growth was 64.6% in the experiment on HCC-2998 colon and 75.2% in the experiment on KM12 colon.
Take `COc1cc(/C=C2\SC(=O)NC2=O)ccc1OCC(=O)Nc1ccc(C(=O)/C=C/c2cc3ccccc3nc2Cl)cc1`: the growth was 66.3% with T-47D breast; 72.9% in the experiment on BT-549 breast; 83.6% in the experiment with MDA-MB-435 melanoma; 96.6% with SW-620 colon; 20.9% with MCF7 breast; -62% (active) in the experiment on HCT-116 colon. Further, the growth with HCC-2998 colon is 103%; with KM12 colon, 91.6%.
As to `CCN(CC)CCN1C(=O)c2c(c3c4cccnc4[nH]c3c3ccc4ccccc4c23)C1=O`, the growth is 66% with T-47D breast; 85.8% with BT-549 breast; 87.6% with MDA-MB-435 melanoma; 53.4% with SW-620 colon; 17.4% with MCF7 breast; 63.1% with HCT-116 colon. The growth was 77.8% in the experiment with HCC-2998 colon and 81.8% in the experiment with KM12 colon.
`CCNC(=O)Oc1ccc(/C(=C(/C)c2ccc(Cl)cc2)c2ccc(OCCN(C)C)cc2)cc1`: the growth in the experiment on T-47D breast is 54.8%; with BT-549 breast, 77%; in the experiment on MDA-MB-435 melanoma it was 91.6%; with SW-620 colon, 82.2%; with MCF7 breast, 18.1%; in the experiment with HCT-116 colon, 43%. Moreover, the figures for the growth in the experiment on HCC-2998 colon and in the experiment with KM12 colon were 81.2% and 89.8%, respectively.
In the case of `COc1cc(O)c2c(c1)/C=C/C[C@H](O)[C@H](O)C(=O)/C=C\C[C@H](C)OC2=O`, the growth is -1.9% (active) in the experiment with T-47D breast; -29.2% (active) with BT-549 breast; -15.4% (active) in the experiment on MDA-MB-435 melanoma; -9.76% (active) in the experiment with SW-620 colon; 0.782% (active) in the experiment on MCF7 breast; -16.3% (active) in the experiment on HCT-116 colon. For the same compound, the figures for the growth in the experiment with HCC-2998 colon and with KM12 colon were -41.9% (active) and 19.1%, respectively.
As for `C#C[C@]1(O)CC[C@H]2[C@@H]3CC=C4c5sc(Nc6ccncc6)nc5CC[C@]4(C)[C@H]3CC[C@@]21C`, the growth is 39.9% in the experiment with T-47D breast; 15.9% in the experiment on BT-549 breast; -75.2% (active) in the experiment on MDA-MB-435 melanoma; -37.2% (active) in the experiment with SW-620 colon; -42.1% (active) in the experiment with MCF7 breast; 3.69% (active) in the experiment with HCT-116 colon. For the same compound, the growth was 1.79% (active) with HCC-2998 colon and -94.1% (active) in the experiment on KM12 colon.
Regarding `O=C(CCCCCCN1CC(=O)N2[C@@H](c3ccc(Cl)c(F)c3)c3[nH]c4ccccc4c3C[C@H]2C1=O)NO`, the growth with T-47D breast was 75.6%; in the experiment on BT-549 breast, 108%; in the experiment on MDA-MB-435 melanoma it was 82.8%; with SW-620 colon, 74.7%; in the experiment on MCF7 breast, 73.2%; with HCT-116 colon, 55.5%. Further, the figures for the growth in the experiment on HCC-2998 colon and in the experiment with KM12 colon were 99.2% and 87.1%, respectively.
Regarding `O=C(NCCNc1cc(-c2cn(-c3ccccc3)nc2-c2cccc(O)c2)ccn1)Nc1ccc(Cl)c(C(F)(F)F)c1`, the growth in the experiment with T-47D breast was 67.3%; with BT-549 breast, 98%; in the experiment on MDA-MB-435 melanoma, 52.8%; with SW-620 colon, 46.8%; with MCF7 breast, 10.4%; in the experiment with HCT-116 colon, 50.6%. The growth was -77.7% (active) with HCC-2998 colon and 37.9% in the experiment with KM12 colon.
